Holding throughout (experiment): PBM; 200 nM protein, PBS
Common to all, as to details: dsDNA, one strand shown

Test [1] deals with T1, VENTX (Homo sapiens, UniProt O95231 78-163, R121Q).
T1 sequence: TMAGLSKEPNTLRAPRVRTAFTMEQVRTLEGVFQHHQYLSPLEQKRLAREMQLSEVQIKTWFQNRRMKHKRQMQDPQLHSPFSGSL

Test [2] concerns the target HOXA4 (Homo sapiens, UniProt Q00056 201-287, W262R).
Test [3] has as its target HOXA7 (Homo sapiens, UniProt P31268 116-202).
In test [4] the target is ALX4 (Homo sapiens, UniProt Q9H161 200-286).
The target in test [5] is HOXB6 (Homo sapiens, UniProt P17509 132-218, K202E).
The target of test [6] is ALX4 (Homo sapiens, UniProt Q9H161 200-286, Q225E).
For test [7], the target named is HOXA2 (Homo sapiens, UniProt O43364 129-215, R185T).
The target of test [8] is MSX2 (Homo sapiens, UniProt P35548 130-214, R199I).
The target of test [9] is HOXA2 (Homo sapiens, UniProt O43364 129-215, R185K).
Test [10] concerns the target HOXA4 (Homo sapiens, UniProt Q00056 201-287).
Test [11] addresses MSX2 (Homo sapiens, UniProt P35548 130-214).
In test [12] the target is MSX2 (Homo sapiens, UniProt P35548 130-214, F161Y).
In test [13] the target is VAX1 (Homo sapiens, UniProt Q5SQQ9 86-172, T142I).
The target of test [14] is HOXA7 (Homo sapiens, UniProt P31268 116-202, W177C).
Test [15] has as its target ALX1 (Homo sapiens, UniProt Q15699 118-204).
The target in test [16] is HOXA4 (Homo sapiens, UniProt Q00056 201-287, W262F).
Test [17] deals with VAX1 (Homo sapiens, UniProt Q5SQQ9 86-172, K157R).
Test [18] deals with HOXB6 (Homo sapiens, UniProt P17509 132-218).
For test [19], the target named is PRRX1 (Homo sapiens, UniProt P54821 80-166, F113S).
Test [20] deals with PRRX1 (Homo sapiens, UniProt P54821 80-166).
Sequence of PRRX1 (Homo sapiens, UniProt P54821 80-166) (P54821 80-166): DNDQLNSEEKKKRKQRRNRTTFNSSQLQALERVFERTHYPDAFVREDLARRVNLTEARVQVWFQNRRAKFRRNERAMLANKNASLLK

Sequence of HOXA2 (Homo sapiens, UniProt O43364 129-215, R185K) (O43364 129-215 R185K): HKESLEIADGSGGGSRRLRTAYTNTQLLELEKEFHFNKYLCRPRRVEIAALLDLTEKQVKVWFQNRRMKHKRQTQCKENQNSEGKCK
Sequence of MSX2 (Homo sapiens, UniProt P35548 130-214) (P35548 130-214): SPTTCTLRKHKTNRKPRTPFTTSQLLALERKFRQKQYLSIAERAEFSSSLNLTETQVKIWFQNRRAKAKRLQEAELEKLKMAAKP
Sequence of HOXA4 (Homo sapiens, UniProt Q00056 201-287, W262F) (Q00056 201-287 W262F): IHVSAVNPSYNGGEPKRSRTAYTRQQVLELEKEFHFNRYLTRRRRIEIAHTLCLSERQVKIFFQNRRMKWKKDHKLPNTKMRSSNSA
Sequence of HOXA4 (Homo sapiens, UniProt Q00056 201-287) (Q00056 201-287): as the sequence (Q00056 201-287 W262F) above, with F62W counted along it
Sequence of HOXA7 (Homo sapiens, UniProt P31268 116-202) (P31268 116-202): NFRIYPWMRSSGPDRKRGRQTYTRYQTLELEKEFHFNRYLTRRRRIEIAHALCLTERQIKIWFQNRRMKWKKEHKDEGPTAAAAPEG
Sequence of HOXB6 (Homo sapiens, UniProt P17509 132-218) (P17509 132-218): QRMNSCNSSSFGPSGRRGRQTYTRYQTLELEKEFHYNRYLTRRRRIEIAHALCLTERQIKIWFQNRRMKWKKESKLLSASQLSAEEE
Sequence of ALX4 (Homo sapiens, UniProt Q9H161 200-286) (Q9H161 200-286): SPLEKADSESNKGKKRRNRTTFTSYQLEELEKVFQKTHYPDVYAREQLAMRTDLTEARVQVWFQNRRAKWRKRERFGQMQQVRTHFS
Sequence of HOXA7 (Homo sapiens, UniProt P31268 116-202, W177C) (P31268 116-202 W177C): as the sequence (P31268 116-202) above, with W62C counted along it
Sequence of MSX2 (Homo sapiens, UniProt P35548 130-214, F161Y) (P35548 130-214 F161Y): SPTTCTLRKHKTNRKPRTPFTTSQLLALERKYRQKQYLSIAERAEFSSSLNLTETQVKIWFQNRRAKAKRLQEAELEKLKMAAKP
Sequence of HOXA4 (Homo sapiens, UniProt Q00056 201-287, W262R) (Q00056 201-287 W262R): as the sequence (Q00056 201-287 W262F) above, with F62R counted along it
Sequence of HOXA2 (Homo sapiens, UniProt O43364 129-215, R185T) (O43364 129-215 R185T): as the sequence (O43364 129-215 R185K) above, with K57T counted along it
Sequence of VAX1 (Homo sapiens, UniProt Q5SQQ9 86-172, K157R) (Q5SQQ9 86-172 K157R): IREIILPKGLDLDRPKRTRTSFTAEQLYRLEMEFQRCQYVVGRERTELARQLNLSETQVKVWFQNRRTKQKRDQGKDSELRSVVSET
Sequence of VAX1 (Homo sapiens, UniProt Q5SQQ9 86-172, T142I) (Q5SQQ9 86-172 T142I): as the sequence (Q5SQQ9 86-172 K157R) above, with T57I, R72K counted along it
Sequence of ALX1 (Q15699 118-204): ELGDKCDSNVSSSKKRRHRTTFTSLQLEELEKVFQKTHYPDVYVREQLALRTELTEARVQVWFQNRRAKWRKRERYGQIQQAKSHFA
Sequence of HOXB6 (Homo sapiens, UniProt P17509 132-218, K202E) (P17509 132-218 K202E): as the sequence (P17509 132-218) above, with K71E counted along it
Sequence of ALX4 (Homo sapiens, UniProt Q9H161 200-286, Q225E) (Q9H161 200-286 Q225E): as the sequence (Q9H161 200-286) above, with Q26E counted along it
Sequence of MSX2 (Homo sapiens, UniProt P35548 130-214, R199I) (P35548 130-214 R199I): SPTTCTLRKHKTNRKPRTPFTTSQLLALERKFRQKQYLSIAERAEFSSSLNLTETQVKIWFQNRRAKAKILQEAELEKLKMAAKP
Sequence of PRRX1 (Homo sapiens, UniProt P54821 80-166, F113S) (P54821 80-166 F113S): as the sequence (P54821 80-166) above, with F34S counted along it

Turning to GGCAATTA, the binding signal in test [1] is 11.9 upbm affinity estimate (log intensity, higher = more binding, comparable within an allelic series); in [2] it was 10.5 upbm affinity estimate (log intensity, higher = more binding, comparable within an allelic series); in test [3], 11.7 upbm affinity estimate (log intensity, higher = more binding, comparable within an allelic series); in test [4] it was 13.6 upbm affinity estimate (log intensity, higher = more binding, comparable within an allelic series); in test [5] it was 9.93 upbm affinity estimate (log intensity, higher = more binding, comparable within an allelic series); in test [6] it was 12.9 upbm affinity estimate (log intensity, higher = more binding, comparable within an allelic series). For the same sequence, the binding signal in test [7] is 13 upbm affinity estimate (log intensity, higher = more binding, comparable within an allelic series); in test [8], 12.9 upbm affinity estimate (log intensity, higher = more binding, comparable within an allelic series); in test [9] it was 13.3 upbm affinity estimate (log intensity, higher = more binding, comparable within an allelic series); in [10] it was 13.7 upbm affinity estimate (log intensity, higher = more binding, comparable within an allelic series); in test [11], 13.9 upbm affinity estimate (log intensity, higher = more binding, comparable within an allelic series); in test [12], 13.6 upbm affinity estimate (log intensity, higher = more binding, comparable within an allelic series). For the same sequence, the binding signal in [13] was 13 upbm affinity estimate (log intensity, higher = more binding, comparable within an allelic series); in test [14], 8.77 upbm affinity estimate (log intensity, higher = more binding, comparable within an allelic series); in test [15], 12 upbm affinity estimate (log intensity, higher = more binding, comparable within an allelic series); in [16] it was 11.4 upbm affinity estimate (log intensity, higher = more binding, comparable within an allelic series); in [17] it was 12.8 upbm affinity estimate (log intensity, higher = more binding, comparable within an allelic series); in [18], 12.2 upbm affinity estimate (log intensity, higher = more binding, comparable within an allelic series).

Regarding TAATTGCA, the binding signal in [1] was 11.8 upbm affinity estimate (log intensity, higher = more binding, comparable within an allelic series); in test [3], 11.6 upbm affinity estimate (log intensity, higher = more binding, comparable within an allelic series); in test [5], 10 upbm affinity estimate (log intensity, higher = more binding, comparable within an allelic series); in test [7], 12.7 upbm affinity estimate (log intensity, higher = more binding, comparable within an allelic series); in [8], 13 upbm affinity estimate (log intensity, higher = more binding, comparable within an allelic series); in [9], 13.4 upbm affinity estimate (log intensity, higher = more binding, comparable within an allelic series). In addition, the binding signal in test [11] is 13.9 upbm affinity estimate (log intensity, higher = more binding, comparable within an allelic series); in [12] it was 13.6 upbm affinity estimate (log intensity, higher = more binding, comparable within an allelic series); in test [13], 12.5 upbm affinity estimate (log intensity, higher = more binding, comparable within an allelic series); in test [14] it was 8.79 upbm affinity estimate (log intensity, higher = more binding, comparable within an allelic series); in test [17], 12.4 upbm affinity estimate (log intensity, higher = more binding, comparable within an allelic series); in test [18] it was 12.1 upbm affinity estimate (log intensity, higher = more binding, comparable within an allelic series).

CAATTATC: the binding signal in [1] was 11.7 upbm affinity estimate (log intensity, higher = more binding, comparable within an allelic series); in test [2], 10.5 upbm affinity estimate (log intensity, higher = more binding, comparable within an allelic series); in test [3], 11.2 upbm affinity estimate (log intensity, higher = more binding, comparable within an allelic series); in test [4] it was 13.8 upbm affinity estimate (log intensity, higher = more binding, comparable within an allelic series); in test [19], 11.3 upbm affinity estimate (log intensity, higher = more binding, comparable within an allelic series); in test [5] it was 9.98 upbm affinity estimate (log intensity, higher = more binding, comparable within an allelic series). The binding signal in test [6] was 13.2 upbm affinity estimate (log intensity, higher = more binding, comparable within an allelic series); in test [7], 12.4 upbm affinity estimate (log intensity, higher = more binding, comparable within an allelic series); in [8], 13 upbm affinity estimate (log intensity, higher = more binding, comparable within an allelic series); in [9], 13 upbm affinity estimate (log intensity, higher = more binding, comparable within an allelic series); in test [10], 13.6 upbm affinity estimate (log intensity, higher = more binding, comparable within an allelic series); in test [11], 13.9 upbm affinity estimate (log intensity, higher = more binding, comparable within an allelic series). Moreover, the binding signal in test [12] was 13.7 upbm affinity estimate (log intensity, higher = more binding, comparable within an allelic series); in [14], 8.91 upbm affinity estimate (log intensity, higher = more binding, comparable within an allelic series); in [15], 12.3 upbm affinity estimate (log intensity, higher = more binding, comparable within an allelic series); in [16], 11.2 upbm affinity estimate (log intensity, higher = more binding, comparable within an allelic series); in test [20] it was 13.4 upbm affinity estimate (log intensity, higher = more binding, comparable within an allelic series); in test [18], 11.6 upbm affinity estimate (log intensity, higher = more binding, comparable within an allelic series).

As for GTCAATTA, the binding signal is 11.7 upbm affinity estimate (log intensity, higher = more binding, comparable within an allelic series) in test [1]; 10.5 upbm affinity estimate (log intensity, higher = more binding, comparable within an allelic series) in test [2]; 13.9 upbm affinity estimate (log intensity, higher = more binding, comparable within an allelic series) in test [4]; 11 upbm affinity estimate (log intensity, higher = more binding, comparable within an allelic series) in [19]; 9.73 upbm affinity estimate (log intensity, higher = more binding, comparable within an allelic series) in test [5]; 13.4 upbm affinity estimate (log intensity, higher = more binding, comparable within an allelic series) in test [6]. Moreover, the binding signal in test [7] is 12.9 upbm affinity estimate (log intensity, higher = more binding, comparable within an allelic series); in test [8], 12.6 upbm affinity estimate (log intensity, higher = more binding, comparable within an allelic series); in [9], 13.2 upbm affinity estimate (log intensity, higher = more binding, comparable within an allelic series); in test [10] it was 13.8 upbm affinity estimate (log intensity, higher = more binding, comparable within an allelic series); in test [11], 13.8 upbm affinity estimate (log intensity, higher = more binding, comparable within an allelic series); in test [12] it was 13.4 upbm affinity estimate (log intensity, higher = more binding, comparable within an allelic series). Moreover, the binding signal in [13] was 13.1 upbm affinity estimate (log intensity, higher = more binding, comparable within an allelic series); in test [15], 12.4 upbm affinity estimate (log intensity, higher = more binding, comparable within an allelic series); in test [16], 11.3 upbm affinity estimate (log intensity, higher = more binding, comparable within an allelic series); in [20], 13.3 upbm affinity estimate (log intensity, higher = more binding, comparable within an allelic series); in test [17] it was 13.2 upbm affinity estimate (log intensity, higher = more binding, comparable within an allelic series); in test [18], 11.7 upbm affinity estimate (log intensity, higher = more binding, comparable within an allelic series).

The record behind these values is paper PMC11006913.
